Hits are enriched below; roughly 1.3% of the tested compounds scored in any of these assays.
Vaccinia mCherry = qHTS for Stage-Specific Inhibitors of Vaccinia Orthopoxvirus: mCherry Reporter Primary qHTS; Vaccinia virus mCherry reporter infection, fluorescence; 0.63% of 310,000 active; Potency, µM (doses to about 36.5 µM), for the others: at the highest dose activity change, negative = inhibition, hits mostly inhibitors; AID 720579, 2013; calls by dose curve; tested in A549 cells; further: potency means the concentration at half of the fitted maximal effect; on the % scale 0 is the no-effect control and ±100 the full control effect; nearly all actives have a fitted effect of over 35% in size
AmpC detergent = qHTS Inhibitors of AmpC Beta-Lactamase (assay with detergent). P00811. AmpC hydrolysis of nitrocefin, absorbance 480 nm, 0.01% Triton. Potency, µM (titrated, usually from 114 µM), for inactives: at the top dose activity change, negative = inhibition, actives largely listed as inhibitors. 0.041% of 370,000 active;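 further: potency means the concentration at half of the fitted maximal effect; 0% = no-compound wells and -100% = no-enzyme wells; nearly all actives have a fitted effect of over 25% in size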
Target sequence (P00811 whole entry, looked up): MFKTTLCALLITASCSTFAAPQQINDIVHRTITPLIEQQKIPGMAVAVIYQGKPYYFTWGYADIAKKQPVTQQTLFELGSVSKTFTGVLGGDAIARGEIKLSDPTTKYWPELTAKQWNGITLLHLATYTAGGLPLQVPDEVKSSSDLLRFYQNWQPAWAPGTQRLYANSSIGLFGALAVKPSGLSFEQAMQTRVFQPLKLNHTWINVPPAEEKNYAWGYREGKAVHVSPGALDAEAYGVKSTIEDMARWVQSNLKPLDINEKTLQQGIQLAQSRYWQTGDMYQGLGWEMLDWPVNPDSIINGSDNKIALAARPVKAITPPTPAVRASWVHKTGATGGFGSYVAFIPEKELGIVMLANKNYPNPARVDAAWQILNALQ
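20 mM phosphate pH 7.0 + 0.01% (detergent screen) or 0.0001% Triton X-100; 5.3 nM AmpC reagent; cpd preinc 15 min RT; nitrocefin (800 uM stock) to start; A480 q20 s × 4 min; Activity was normalised to no-enzyme and no-compound control wells.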
SARS PLpro yeast-1 = qHTS of Yeast-based Assay for SARS-CoV PLP. S. cerevisiae expressing SARS-CoV PLpro, growth rescue. Potency, µM (titrated, usually from 32.9 µM), without a hit: at the highest dose activity, positive = growth rescue, usual class: activators. 0.19% of 330,000 active; calls by dose curve; further: potency means the concentration at half of the fitted maximal effect; 0% is about no effect; nearly all actives have a fitted effect of over 55% in size
AmpC no deterg = qHTS Inhibitors of AmpC Beta-Lactamase (assay without detergent); 0.52% of 330,000 active; AmpC nitrocefin hydrolysis, absorbance 480 nm, 0.0001% Triton; AID 485341, 2010; P00811; Potency, µM (highest dose often 57.1 µM), for inactives: at the top dose activity change, negative = inhibition, hits mostly inhibitors;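 further: potency means the concentration at half of the fitted maximal effect; plate controls were no compound for no effect and no enzyme for full effect; nearly all actives have a fitted effect of over 20% in size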
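AmpC (5.3 nM in the dispensed reagent) in 20 mM phosphate pH 7.0 with 0.01% (detergent screen) or 0.0001% Triton X-100 was preincubated with compounds for 15 min at room temperature. Nitrocefin was then added from an 800 uM solution, and hydrolysis was followed at 480 nm.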
AMA1 RON2 block = qHTS for Inhibitors of AMA1-RON; Towards Development of Antimalarial Drug Lead: Primary Screen | AlphaScreen AMA1-biotinylated RON2 peptide binding | Potency, µM (series often up to 58.2 µM), for inactives: at the highest dose activity change, negative = inhibition, most hits filed as inhibitors | 0.2% of 360,000 active;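 further: potency means the concentration at half of the fitted maximal effect; 0% = vehicle wells and -100% = peptide control; nearly all actives have a fitted effect of over 45% in size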
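AMA1 (3D7) with his tag at 25 nM final met compounds first, then biotinylated RON2 peptide at 25 nM; detection used donor plus acceptor beads, 10 µg/mL apiece, read by AlphaScreen after 30 min at room temperature.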
VACV Venus inh = qHTS for Stage-Specific Inhibitors of Vaccinia Orthopoxvirus: Venus Reporter Primary qHTS | Vaccinia virus Venus reporter expression, fluorescence | Potency, µM (top dose mostly 36.5 µM), for the others: at the highest dose activity change, negative = inhibition, usual class: inhibitors | 0.46% of 330,000 active; calls by dose curve; tested in A549 cells; further: potency means the concentration at half of the fitted maximal effect; on the % scale 0 is the no-effect control and ±100 the full control effect; nearly all actives have a fitted effect of over 30% in size
SARS PLpro yeast-2 = qHTS of Yeast-based Assay for SARS-CoV PLP: Hit Validation | shares compounds with SARS PLpro yeast-1 | yeast expressing SARS-CoV PLpro, growth phenotype rescue | calls only | 19% of 1,000 active | AID 652038, 2013; call rule not given here
Numbers without * were called inactive; i = inactive; ? = inconclusive; . = no result shown; + = active, no number. Unless noted, the call rests on the fitted dose curve; in most records, active means well fitted curve in the direction sought with a large enough effect; inconclusive means small, poorly fitted or top-dose-only effect, or another doubt; inactive means no such curve, though single readings can be large; an effect the other way counts as inactive or inconclusive.

SMILES	Vaccinia mCherry	AmpC detergent	SARS PLpro yeast-1	AmpC no deterg	AMA1 RON2 block	VACV Venus inh	SARS PLpro yeast-2
Cc1cc(C)cc(C(=O)NC(CC(N)=O)c2ccc(NCCN3CCCC3)c([N+](=O)[O-])c2)c1 (stereo not given)	i	-14%	-4%	-8%	9%	-6%	.
COc1ccccc1N1CCN(C(=O)N2CCOCC2)CC1	.	-9%	1%	-10%	-12%	.	.
COc1ccc(-c2cc(N3C(=O)Nc4ccccc4N3O)n[nH]2)cc1	i	1%	11µM*	3%	10%	-11%	i
COc1ccc(NC(=O)C2=C(C)Nc3ncnn3C2c2cccn2C)cc1 (stereo not given)	-9%	3%	.	.	.	-4%	.
Cc1cc(C)nc(N2CCCC(C(=O)NCCc3ccc(F)cc3)C2)n1 (stereo not given)	.	?	?	-8%	-27%	.	+
CCc1cc(C(=O)OC)c(NC(=O)CN2CCN(C(=O)c3ccco3)CC2)s1	i	-7%	1%	18%	6%	-9%	.
COc1ccc(C(NC(C)=O)c2cc(Cl)c3cccnc3c2O)cc1 (stereo not given)	.	?	10µM*	3%	14%	.	i
Nc1nonc1N/N=C/c1c(O)ccc2ccccc12	-29%	-10%	-2%	-33%	86%	-25%	.
C/C(=N\Nc1nc(C)cc(-c2ccccc2)n1)c1ccc(F)cc1	.	?	8%	-24%	48%	.	.
CNC(=O)C(=O)NCC1OCCN1S(=O)(=O)c1ccc([N+](=O)[O-])cc1 (stereo not given)	-22%	?	-16%	-10%	57%	?	.
COc1cc2nc(CN3C(=O)c4ccccc4C3=O)oc(=O)c2cc1OC	.	?	22µM*	-2%	-1%	-4%	i
C/C(=N\NC(=O)CN1CCN(S(=O)(=O)c2ccc(C)cc2)CC1)c1ccc(O)cc1	.	-5%	1%	18%	11%	.	.
Cc1ccc(S(=O)(=O)Nc2ccc(O)c3ncccc23)cc1	.	1%	?	-32%	-49%	.	+
O=C(NC(=S)Nc1ccccn1)c1ccco1	-13%	?	3.2µM*	-14%	77%	-1%	i
Cc1nc(-c2ccc(NC(=O)CC(C)C)cc2)cs1	i	2%	-14%	-24%	3%	-14%	.
CCOc1ccc(Nc2oc(-c3cccc(Cl)c3)nc2C#N)cc1	.	-8%	?	-46%	-1%	.	?
c1csc(CNc2nc(CN3CCCC(c4nc5ccccc5o4)C3)nc3ccccc23)c1 (stereo not given)	-14%	.	.	.	.	2%	.
COCC(O)CNc1ccccc1 (stereo not given)	-11%	-1%	?	-10%	-8%	-4%	i
NC(N)=NC1=NC(=O)/C(=C/c2ccccc2-n2cccn2)S1	-8%	-2%	.	-33%	42%	-6%	i
COCCN1CCN(C(=O)c2cnn(-c3nccc(-c4ccccc4OC)n3)c2-c2ccco2)CC1	-13%	.	.	.	.	20%	.
CC(=O)Nc1ccc(NC(=O)C(C)OC(=O)c2c(NC(C)=O)sc(C)c2C)cc1 (stereo not given)	.	-3%	?	-29%	-1%	.	i

Screening results from PubChem BioAssay.
